# According to the supplement of paper PMC10037445:
# Over roughly 2,900 compounds, “NF-kB SEAP reporter activity, fold change vs agonist alone” has its median near 0.99; the highest 2% begin near 2.6. This is one part of a sample in which the highest values are shown more often than they occur.
# Legend:
# RAW-Dual [1] = test: NF-kB SEAP reporter activity, fold change vs agonist alone; cytotoxicity flag (confluency mask): not cytotoxic; higher = enhanced NF-kB activity
# In short: (§1)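 Cytotoxic wells were those whose IncuCyte confluency was below 70% of agonist controls in both mask sets. The cells were RAW-Dual macrophages at 50,000 cells/well in DMEM on 384-well plates, dosed with 50 nL of library stock by pin tool, stimulated with a PRR agonist 1 h later, and kept at 37 °C, 5% CO2 for 20 hours. IRF and NF-κB reporter activity, as fold change over agonist-alone wells, came from supernatant read by QuantiLuc luminescence and QuantiBlue absorbance, respectively.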
# RAW-Dual [2] = test: NF-kB SEAP reporter activity, fold change vs agonist alone; higher = enhanced NF-kB activity
# In short: as §1
# RAW-Dual [3] = test: NF-kB SEAP reporter activity, fold change vs agonist alone; cytotoxicity flag (confluency mask): cytotoxic (confluency <70% of control); higher = enhanced NF-kB activity
# In short: as §1
# [4] = agonist: ODN 1826 (TLR9) 0.5 ug/mL
# [5] = agonist: Pam2CSK4 (TLR2/6) 0.1 ug/mL
# [6] = agonist: Pam3CSK4 (TLR2/1) 0.1 ug/mL
# [7] = library stock concentration (final ~1000-fold dilution): 10 mM, cytotoxicity flag (confluency mask): not cytotoxic, agonist: Imiquimod (TLR7) […]
# [8] = library stock concentration (final ~1000-fold dilution): 10 mM, cytotoxicity flag (confluency mask): not cytotoxic, agonist: MPLA (TLR4) […]
compound,measurement,setting,value
CCOC(=O)C(CCc1ccccc1)NC1CCc2ccccc2N(CC(=O)O)C1=O.Cl (centres undefined) (library stock concentration (final ~1000-fold dilution): 10 mM),NF-kB SEAP reporter activity,RAW-Dual [1]; agonist: LPS (TLR4) 0.1 ug/mL,0.997
same,NF-kB SEAP reporter activity,RAW-Dual [1]; [4],0.98
same,NF-kB SEAP reporter activity,RAW-Dual [1]; [5],1.03
same,NF-kB SEAP reporter activity,RAW-Dual [1]; [6],0.994
CCOC(=O)C(CCc1ccccc1)NC1CCc2ccccc2N(CC(=O)O)C1=O.Cl (centres undefined),NF-kB SEAP reporter activity,RAW-Dual [2]; [7],0.99
same,NF-kB SEAP reporter activity,RAW-Dual [2]; [8],0.958
CC(C(=O)O)c1ccc(C(=O)c2cccs2)cc1 (centres undefined),NF-kB SEAP reporter activity,RAW-Dual [2]; [7],0.601
same,NF-kB SEAP reporter activity,RAW-Dual [2]; [8],0.825
CC(C(=O)O)c1ccc(C(=O)c2cccs2)cc1 (centres undefined) (library stock concentration (final ~1000-fold dilution): 10 mM),NF-kB SEAP reporter activity,RAW-Dual [1]; agonist: LPS (TLR4) 0.1 ug/mL,1.19
same,NF-kB SEAP reporter activity,RAW-Dual [1]; [4],0.999
same,NF-kB SEAP reporter activity,RAW-Dual [1]; [5],1.06
same,NF-kB SEAP reporter activity,RAW-Dual [1]; [6],1.07
COC(=O)Nc1nc2ccc(C(=O)c3cccs3)cc2[nH]1 (library stock concentration (final ~1000-fold dilution): 10 mM),NF-kB SEAP reporter activity,RAW-Dual [3]; agonist: LPS (TLR4) 0.1 ug/mL,2.52
same,NF-kB SEAP reporter activity,RAW-Dual [3]; [4],3.14
same,NF-kB SEAP reporter activity,RAW-Dual [3]; [5],1.85
same,NF-kB SEAP reporter activity,RAW-Dual [3]; [6],1.76
CCCS(=O)c1ccc2nc(NC(=O)OC)[nH]c2c1 (centres undefined),NF-kB SEAP reporter activity,RAW-Dual [2]; [7],1.04
same,NF-kB SEAP reporter activity,RAW-Dual [2]; [8],0.808
COC(=O)Nc1nc2ccc(C(=O)c3cccs3)cc2[nH]1,NF-kB SEAP reporter activity,"RAW-Dual [2]; library stock concentration (final ~1000-fold dilution): 10 mM, cytotoxicity flag (confluency mask): cytotoxic (confluency <70% of control), agonist: Imiquimod (TLR7) […]",2.68
same,NF-kB SEAP reporter activity,"RAW-Dual [2]; library stock concentration (final ~1000-fold dilution): 10 mM, cytotoxicity flag (confluency mask): cytotoxic (confluency <70% of control), agonist: MPLA (TLR4) […]",2.1
CCCS(=O)c1ccc2nc(NC(=O)OC)[nH]c2c1 (centres undefined) (library stock concentration (final ~1000-fold dilution): 10 mM),NF-kB SEAP reporter activity,RAW-Dual [1]; agonist: LPS (TLR4) 0.1 ug/mL,1.06
same,NF-kB SEAP reporter activity,RAW-Dual [1]; [4],0.948
same,NF-kB SEAP reporter activity,RAW-Dual [1]; [5],1.05
same,NF-kB SEAP reporter activity,RAW-Dual [1]; [6],1.09
CCCS(=O)(=O)NC1CC(N(C)c2ncnc3[nH]ccc23)C1 (centres undefined) (library stock concentration (final ~1000-fold dilution): 10 mM),NF-kB SEAP reporter activity,RAW-Dual [1]; agonist: LPS (TLR4) 0.1 ug/mL,0.584
same,NF-kB SEAP reporter activity,RAW-Dual [1]; [4],0.746
same,NF-kB SEAP reporter activity,RAW-Dual [1]; [5],0.786
same,NF-kB SEAP reporter activity,RAW-Dual [1]; [6],0.875
CCCS(=O)(=O)NC1CC(N(C)c2ncnc3[nH]ccc23)C1 (centres undefined),NF-kB SEAP reporter activity,RAW-Dual [2]; [7],0.73
same,NF-kB SEAP reporter activity,RAW-Dual [2]; [8],0.764
Cl.O=C1c2cccc3c2C(CCC3)CN1C1CN2CCC1CC2 (centres undefined),NF-kB SEAP reporter activity,"RAW-Dual [2]; library stock concentration (final ~1000-fold dilution): 10 mM water, cytotoxicity flag (confluency mask): not cytotoxic, agonist: Imiquimod (TLR7) […]",0.577
same,NF-kB SEAP reporter activity,"RAW-Dual [2]; library stock concentration (final ~1000-fold dilution): 10 mM water, cytotoxicity flag (confluency mask): not cytotoxic, agonist: MPLA (TLR4) […]",0.711
Cl.O=C1c2cccc3c2C(CCC3)CN1C1CN2CCC1CC2 (centres undefined) (library stock concentration (final ~1000-fold dilution): 10 mM water),NF-kB SEAP reporter activity,RAW-Dual [1]; agonist: LPS (TLR4) 0.1 ug/mL,0.985
same,NF-kB SEAP reporter activity,RAW-Dual [1]; [4],0.593
same,NF-kB SEAP reporter activity,RAW-Dual [1]; [5],0.966
same,NF-kB SEAP reporter activity,RAW-Dual [1]; [6],0.917
CCN(CC)CCNC(=O)c1c(C)[nH]c(/C=C2\C(=O)Nc3ccc(F)cc32)c1C.O=C(O)CC(O)C(=O)O,NF-kB SEAP reporter activity,RAW-Dual [2]; [7],0.892
same,NF-kB SEAP reporter activity,RAW-Dual [2]; [8],0.292
CCN(CC)CCNC(=O)c1c(C)[nH]c(/C=C2\C(=O)Nc3ccc(F)cc32)c1C.O=C(O)CC(O)C(=O)O (library stock concentration (final ~1000-fold dilution): 10 mM),NF-kB SEAP reporter activity,RAW-Dual [1]; agonist: LPS (TLR4) 0.1 ug/mL,0.295
same,NF-kB SEAP reporter activity,RAW-Dual [1]; [4],0.21
same,NF-kB SEAP reporter activity,RAW-Dual [1]; [5],0.27
same,NF-kB SEAP reporter activity,RAW-Dual [1]; [6],0.317
Cc1nn(CC(F)(F)F)cc1Nc1ncc(Br)c(NCc2ccc(S(N)(=O)=O)cc2)n1 (library stock concentration (final ~1000-fold dilution): 10 mM),NF-kB SEAP reporter activity,RAW-Dual [1]; agonist: LPS (TLR4) 0.1 ug/mL,0.744
same,NF-kB SEAP reporter activity,RAW-Dual [1]; [4],1.28
same,NF-kB SEAP reporter activity,RAW-Dual [1]; [5],1.17
same,NF-kB SEAP reporter activity,RAW-Dual [1]; [6],1.54
Cc1nn(CC(F)(F)F)cc1Nc1ncc(Br)c(NCc2ccc(S(N)(=O)=O)cc2)n1,NF-kB SEAP reporter activity,RAW-Dual [2]; [7],1.38
same,NF-kB SEAP reporter activity,RAW-Dual [2]; [8],1.33
CSCC(N)C(=O)O (centres undefined),NF-kB SEAP reporter activity,RAW-Dual [2]; [7],0.816
same,NF-kB SEAP reporter activity,RAW-Dual [2]; [8],0.97
O=C1c2cccc3c2C(CCC3)CN1C1CN2CCC1CC2 (centres undefined),NF-kB SEAP reporter activity,RAW-Dual [2]; [7],0.886
same,NF-kB SEAP reporter activity,RAW-Dual [2]; [8],1.17
Nc1ccc(F)cc1NC(=O)c1ccc(CNC(=O)/C=C/c2cccnc2)cc1,NF-kB SEAP reporter activity,RAW-Dual [2]; [7],1.65
same,NF-kB SEAP reporter activity,RAW-Dual [2]; [8],1.89
COc1ccc(C2OCC3C(c4cc(OC)c(OC)c(OC)c4)OCC23)cc1OC (centres undefined) (library stock concentration (final ~1000-fold dilution): 10 mM),NF-kB SEAP reporter activity,RAW-Dual [1]; agonist: LPS (TLR4) 0.1 ug/mL,1.2
same,NF-kB SEAP reporter activity,RAW-Dual [1]; [4],1
same,NF-kB SEAP reporter activity,RAW-Dual [1]; [5],1.01
same,NF-kB SEAP reporter activity,RAW-Dual [1]; [6],1.71
O=C(/C=C/c1cccnc1)NCCCCC1CCN(C(=O)c2ccccc2)CC1 (library stock concentration (final ~1000-fold dilution): 10 mM),NF-kB SEAP reporter activity,RAW-Dual [1]; agonist: LPS (TLR4) 0.1 ug/mL,0.56
same,NF-kB SEAP reporter activity,RAW-Dual [1]; [4],1.07
same,NF-kB SEAP reporter activity,RAW-Dual [1]; [5],0.67
same,NF-kB SEAP reporter activity,RAW-Dual [1]; [6],0.537
Nc1ccc(F)cc1NC(=O)c1ccc(CNC(=O)/C=C/c2cccnc2)cc1 (library stock concentration (final ~1000-fold dilution): 10 mM),NF-kB SEAP reporter activity,RAW-Dual [1]; agonist: LPS (TLR4) 0.1 ug/mL,3.7
same,NF-kB SEAP reporter activity,RAW-Dual [1]; [4],3.18
same,NF-kB SEAP reporter activity,RAW-Dual [1]; [5],0.749
same,NF-kB SEAP reporter activity,RAW-Dual [1]; [6],1.53
O=C(/C=C/c1cccnc1)NCCCCC1CCN(C(=O)c2ccccc2)CC1,NF-kB SEAP reporter activity,RAW-Dual [2]; [7],1.06
same,NF-kB SEAP reporter activity,RAW-Dual [2]; [8],0.719
O=C(/C=C/c1cccnc1)c1ccncc1,NF-kB SEAP reporter activity,RAW-Dual [2]; [7],0.871
same,NF-kB SEAP reporter activity,RAW-Dual [2]; [8],0.953
COc1ccc(C2OCC3C(c4cc(OC)c(OC)c(OC)c4)OCC23)cc1OC (centres undefined),NF-kB SEAP reporter activity,RAW-Dual [2]; [7],0.813
same,NF-kB SEAP reporter activity,RAW-Dual [2]; [8],1.03
O=C(/C=C/c1cccnc1)c1ccncc1 (library stock concentration (final ~1000-fold dilution): 10 mM),NF-kB SEAP reporter activity,RAW-Dual [1]; agonist: LPS (TLR4) 0.1 ug/mL,1.03
same,NF-kB SEAP reporter activity,RAW-Dual [1]; [4],0.938
same,NF-kB SEAP reporter activity,RAW-Dual [1]; [5],1.21
same,NF-kB SEAP reporter activity,RAW-Dual [1]; [6],1.05
CSCC(N)C(=O)O (centres undefined) (library stock concentration (final ~1000-fold dilution): 10 mM),NF-kB SEAP reporter activity,RAW-Dual [1]; agonist: LPS (TLR4) 0.1 ug/mL,1.3
same,NF-kB SEAP reporter activity,RAW-Dual [1]; [4],1.03
same,NF-kB SEAP reporter activity,RAW-Dual [1]; [5],1.12
same,NF-kB SEAP reporter activity,RAW-Dual [1]; [6],1.08
O=C1c2cccc3c2C(CCC3)CN1C1CN2CCC1CC2 (centres undefined) (library stock concentration (final ~1000-fold dilution): 10 mM),NF-kB SEAP reporter activity,RAW-Dual [1]; agonist: LPS (TLR4) 0.1 ug/mL,1.5
same,NF-kB SEAP reporter activity,RAW-Dual [1]; [4],0.937
same,NF-kB SEAP reporter activity,RAW-Dual [1]; [5],0.587
same,NF-kB SEAP reporter activity,RAW-Dual [1]; [6],0.339
